The target in test [1] is Estrogen receptor beta (Homo sapiens) (UniProt Q92731). As to the kind of experiment: qHTS assay to identify small molecule agonists of the estrogen receptor beta (ER-beta) signaling pathway (AID 1259377; active = well fitted activation curve with a large enough effect in the signal ratio in the repeat runs, not every such curve was filed as active; the % refers to the signal ratio). In outline:
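Agonist mode cell assay in GripTite HEK293T cells expressing an ER-beta fusion that drives beta-lactamase from an Upstream Activator Sequence; 16 hr compound exposure at 37C, then 2 h LiveBLAzer B/G FRET substrate at room temperature, fluorescence read-out.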

The nature of test [2]: qHTS assay to identify small molecule agonists of the androgen receptor (AR) signaling pathway in the presence of an antagonist - cell viability counter screen (AID 1259379). Note: nearly all actives have a fitted effect of over 25% in size. Note: potency is the fitted concentration of half-maximal effect. Put shortly:
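A CellTiter-Fluor read-out measured viability of MDA-kb2 reporter cells (MMTV promoter with AR and GR response elements). Treatment: nilutamide 3.0uM final with compounds at 15 concentrations, 16 hr, 37C, 0% CO2.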

Test [3] in a line: qHTS assay to identify small molecule antagonists of the estrogen receptor beta (ER-beta) signaling pathway - cell viability counter screen (AID 1259382). Note: nearly all actives have a fitted effect of over 55% in size. Note: potency is the fitted concentration of half-maximal effect. Put shortly: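 Agonist-stimulated (1nM E2) ER-beta-UAS-bla HEK293T cells are incubated with library compounds for 16 hr at 37C. Cell viability is then assessed in the reporter-assay wells by adding CellTiter-Glo and reading luminescence after 30 min.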

Test [4] has as its target Estrogen receptor (Homo sapiens) (UniProt P03372). Description: qHTS assay to identify small molecule agonists of the estrogen receptor alpha (ER-alpha) signaling pathway in the presence of an antagonist (AID 1259383; calls by dose curve; note: top concentration of the series differs between compounds; nearly all actives have a fitted effect of over 15% in size). In outline:
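Using VM7Luc4E2 cells seeded 24hr before treatment, antagonist ICI-182,780 (10.0nM final) was added, followed by compounds at 15 concentrations. Plates incubated 22hr; ONE-Glo luminescence quantified reporter activity.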

Test [5] is described as follows: qHTS assay to identify small molecule agonists or antagonists of the thyroid stimulating hormone receptor (TSHR) signaling pathway - wild type cell line counter screen (AID 1259384; calls by dose curve). In outline:
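Wild-type HEK293 cells were plated 18 h at 37 C/5% CO2, pin-dosed with compound plus Ro20-1724 medium, held 30 min at room temperature, then given cAMP-d2 and anti-cAMP-cryptate; fluorescence was read after 1 h. Fifteen concentrations, triplicate.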

The target in test [6] is Thyrotropin receptor (Homo sapiens) (UniProt P16473). Description: qHTS assay to identify small molecule antagonists of the thyroid stimulating hormone receptor (TSHR) signaling pathway (AID 1259385; calls by dose curve; note: nearly all actives have a fitted effect of over 20% in size). In outline: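 TSHR-HEK293 cells were plated and held 18 h at 37C/5% CO2, then given compound plus Ro20-1724 and stimulated with TSH at 1.5 ng/mL final. After 30 min at room temperature, cAMP was detected with cAMP-d2/anti-cAMP-cryptate (1 h) by fluorescence.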

Test [7] addresses Progesterone receptor (Homo sapiens) (UniProt P06401). As to the kind of experiment: qHTS assay to identify small molecule agonists of the progesterone receptor (PR) signaling pathway (AID 1346784; calls by dose curve; note: nearly all actives have a fitted effect of over 30% in size; note: potency is the fitted concentration of half-maximal effect). In outline:
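Cells (PR-UAS-bla HEK 293T, GripTite) were plated in assay medium containing 2% charcoal-stripped FBS and incubated 6 hr. Test compounds in DMSO were added for 16 hr at 37C. FRET substrate was then loaded for 2 hr at room temperature before fluorescence reading.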

Test [8] has the same target. As to the kind of experiment: qHTS assay to identify small molecule antagonists of the progesterone receptor (PR) signaling pathway (AID 1346795; active = well fitted inhibition curve with a large enough effect in the signal ratio in the repeat runs, not every such curve was filed as active; the % refers to the signal ratio; note: potency is the fitted concentration of half-maximal effect). Put shortly: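 Antagonist mode: compounds tested against 1 nM (final) promegestone stimulation in HEK293T cells expressing PR-UAS-bla reporter, 16 hr at 37C, 5% CO2; beta-lactamase activity detected via B/G FRET substrate after 2 hr at room temperature.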

The nature of test [9]: qHTS assay to identify small molecule antagonists of the progesterone receptor (PR) signaling pathway - cell viability counter screen (AID 1346798). Note: series mostly up to about 92 µM; nearly all actives have a fitted effect of over 50% in size. Put shortly:
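Counter screen for cytotoxicity: viability of PR-UAS-bla HEK293T cells was measured with CellTiter-Glo luminescence following 16 hr compound exposure in the presence of R5020.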

Test [10] is described as follows: qHTS assay to identify small molecule antagonists of the TGF-beta/Smad signaling pathway - cell viability counter screen (AID 1346824). Note: nearly all actives have a fitted effect of over 50% in size. In outline: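 SBE-bla HEK 293T cells were plated overnight at 37 C, then given compounds in DMSO plus TGF-beta1 (added as 0.25 ng/mL solution) for 5 hr. After the bla read, CellTiter-Glo was added to the same wells and luminescence read after 30 min at room temperature.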

Test [11] in a line: qHTS assay to identify small molecule agonists of the TGF-beta/Smad signaling pathway - cell viability counter screen (AID 1346829). Note: top concentration of the series differs between compounds; nearly all actives have a fitted effect of over 45% in size. In outline:
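SBE-bla HEK 293T cells plated overnight, compound exposure 5 hr at 37 C. Viability read in the same wells by CellTiter-Glo luminescence after 30 min at room temperature, following the beta-lactamase read.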

The nature of test [12]: qHTS assay to identify small molecule agonists of the TGF-beta/Smad signaling pathway (AID 1346859; active = well fitted activation curve with a large enough effect in the signal ratio in the repeat runs, not every such curve was filed as active; the % refers to the signal ratio; note: series mostly up to about 77 µM). Put shortly: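 Reporter line: HEK 293T with stably integrated SBE-controlled beta-lactamase. Compound exposure lasts 5 hr at 37 C and 5% CO2; substrate loading follows for 2 hr at room temperature, with emission read at 460 and 530 nm.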
Test [13] addresses Thyrotropin-releasing hormone receptor (Homo sapiens) (UniProt P34981). As to the kind of experiment: qHTS assay to identify small molecule antagonists of the thyrotropin-releasing hormone receptor (TRHR) signaling pathway (AID 1346877; active = well fitted inhibition curve with a large enough effect in the repeat runs, not every such curve was filed as active; note: series mostly up to about 51 µM). Put shortly: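 Screening used HEK293 cells engineered with TRHR, with a brief 5 min room-temperature compound exposure preceding addition of TRH to 1 nM. The read-out was kinetic calcium-dye fluorescence, concentration-response from 15 doses in triplicate.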

Test [14] shares this target. As to the kind of experiment: qHTS assay to identify small molecule agonists of the thyrotropin-releasing hormone receptor (TRHR) signaling pathway (AID 1346891; calls by dose curve;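 note: HEK293 cells expressing TRHR with calcium dye readout; series mostly up to about 58 µM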). Put shortly: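 Cells: TRHR-Hek293, seeded and incubated 18 h. Dye loading: 2 h at 37 °C. Compound added from DMSO stock by pin tool. Read-out: kinetic calcium fluorescence over 3 min.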
A short description of test [15]: qHTS assay to identify small molecule agonists of the estrogen receptor alpha (ER-alpha) signaling pathway in the presence of an antagonist - cell viability counter screen (AID 1259386).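 Note: series mostly up to about 92 µM; cells exposed to compounds for 22 h at 37 °C before the viability read; nearly all actives have a fitted effect of over 30% in size.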 Put shortly:
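ICI-182,780 at 10.0nM final accompanies the compound titration (15 concentrations, 22hr, 37C) on VM7Luc4E2 cells. The CellTiter-Fluor fluorescence readout runs in the same wells as the luciferase assay.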

Test [16] can be described thus: qHTS assay to identify small molecule agonists of the progesterone receptor (PR) signaling pathway - cell viability counter screen (AID 1346799; calls by dose curve; note: nearly all actives have a fitted effect of over 45% in size; note: potency is the fitted concentration of half-maximal effect). Put shortly: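 Cells (PR-UAS-bla HEK293T) are plated at 3,000/well in 2% charcoal-stripped FBS medium, rested 6 hr, dosed and incubated 16 hr at 37C. CellTiter-Glo is then added and luminescence measured after 30 min at room temperature.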

Test [17] has as its target Estrogen receptor beta (Homo sapiens) (UniProt Q92731). Description: qHTS assay to identify small molecule antagonists of the estrogen receptor beta (ER-beta) signaling pathway (AID 1259378; active = well fitted inhibition curve with a large enough effect in the signal ratio in the repeat runs, not every such curve was filed as active; the % refers to the signal ratio; note: potency is the fitted concentration of half-maximal effect). Put shortly: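 ER-beta-UAS-bla HEK293T (GripTite) cells in 2% charcoal-stripped FBS medium were preincubated 6 hr at 37C, dosed with compound, then stimulated with 1 nM E2 (final) for 16 hr; beta-lactamase reporter read by B/G FRET fluorescence after 2 hr substrate loading.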

Test [18] can be described thus: qHTS assay to identify small molecule agonists of the estrogen receptor beta (ER-beta) signaling pathway - cell viability counter screen (AID 1259380). Note: nearly all actives have a fitted effect of over 30% in size. Note: potency is the fitted concentration of half-maximal effect. Put shortly:
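Cells used were ER-beta-UAS-bla HEK293T in medium with 2% charcoal-stripped FBS. They were treated for 16 hr at 37C. Viability came from CellTiter-Glo luminescence.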

Test [19] deals with Androgen receptor (Homo sapiens) (UniProt P10275). As to the kind of experiment: qHTS assay to identify small molecule agonists of the androgen receptor (AR) signaling pathway in the presence of an antagonist (AID 1259381; calls by dose curve; note: nearly all actives have a fitted effect of over 15% in size). Put shortly:
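Using human MDA-kb2 cells with an MMTV promoter–luciferase construct (AR and GR response elements), agonist activity is scored under 3.0uM nilutamide (final) co-treatment; 16hr incubation, 37C, luminescence readout via ONE-Glo.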

Structures are written as SMILES. Inconclusive results are not listed. The source made the active and inactive calls. Unless noted, calls come from the whole dose curve; as a rule, active = well fitted curve in the direction sought with a large enough effect in the repeat runs; inconclusive = weak or mixed curves; inactive = no such curve, though single readings can be large; an effect the other way counts as inactive or inconclusive.

Chain of Thyrotropin-releasing hormone receptor (Homo sapiens) (P34981 whole entry, looked up): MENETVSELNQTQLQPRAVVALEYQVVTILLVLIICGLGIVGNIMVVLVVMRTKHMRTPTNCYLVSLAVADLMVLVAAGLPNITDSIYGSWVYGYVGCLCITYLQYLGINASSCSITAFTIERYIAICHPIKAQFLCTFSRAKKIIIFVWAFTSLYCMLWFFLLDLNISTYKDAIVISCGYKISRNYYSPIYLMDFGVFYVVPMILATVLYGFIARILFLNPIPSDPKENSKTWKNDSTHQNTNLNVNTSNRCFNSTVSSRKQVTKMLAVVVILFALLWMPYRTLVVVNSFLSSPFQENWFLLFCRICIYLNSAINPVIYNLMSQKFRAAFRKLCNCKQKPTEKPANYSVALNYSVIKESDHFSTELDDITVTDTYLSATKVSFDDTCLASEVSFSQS
Chain of Androgen receptor (Homo sapiens) (P10275 whole entry, looked up): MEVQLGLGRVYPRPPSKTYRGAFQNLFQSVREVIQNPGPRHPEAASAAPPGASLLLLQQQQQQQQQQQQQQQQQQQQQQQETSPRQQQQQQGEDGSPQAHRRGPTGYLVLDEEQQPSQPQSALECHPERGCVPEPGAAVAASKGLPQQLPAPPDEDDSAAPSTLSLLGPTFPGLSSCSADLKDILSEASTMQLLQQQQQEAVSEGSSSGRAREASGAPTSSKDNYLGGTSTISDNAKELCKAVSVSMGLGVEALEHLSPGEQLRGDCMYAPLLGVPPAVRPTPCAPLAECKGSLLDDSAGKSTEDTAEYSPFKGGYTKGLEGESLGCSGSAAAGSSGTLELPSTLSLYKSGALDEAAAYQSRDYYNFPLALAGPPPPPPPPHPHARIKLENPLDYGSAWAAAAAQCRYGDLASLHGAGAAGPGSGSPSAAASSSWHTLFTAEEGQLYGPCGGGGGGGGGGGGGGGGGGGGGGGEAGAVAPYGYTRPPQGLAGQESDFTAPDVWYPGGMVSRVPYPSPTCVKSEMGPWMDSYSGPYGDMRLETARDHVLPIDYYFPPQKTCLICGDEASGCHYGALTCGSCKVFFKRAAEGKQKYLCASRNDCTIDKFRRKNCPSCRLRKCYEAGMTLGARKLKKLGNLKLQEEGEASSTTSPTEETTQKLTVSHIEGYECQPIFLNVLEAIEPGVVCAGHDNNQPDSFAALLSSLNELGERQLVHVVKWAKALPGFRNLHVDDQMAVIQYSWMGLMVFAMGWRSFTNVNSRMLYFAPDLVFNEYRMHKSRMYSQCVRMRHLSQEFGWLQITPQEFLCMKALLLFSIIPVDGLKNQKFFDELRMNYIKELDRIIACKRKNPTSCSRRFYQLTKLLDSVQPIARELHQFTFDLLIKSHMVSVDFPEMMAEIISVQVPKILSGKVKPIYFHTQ
Chain of Estrogen receptor beta (Homo sapiens) (Q92731 whole entry, looked up, the tested form may be a part): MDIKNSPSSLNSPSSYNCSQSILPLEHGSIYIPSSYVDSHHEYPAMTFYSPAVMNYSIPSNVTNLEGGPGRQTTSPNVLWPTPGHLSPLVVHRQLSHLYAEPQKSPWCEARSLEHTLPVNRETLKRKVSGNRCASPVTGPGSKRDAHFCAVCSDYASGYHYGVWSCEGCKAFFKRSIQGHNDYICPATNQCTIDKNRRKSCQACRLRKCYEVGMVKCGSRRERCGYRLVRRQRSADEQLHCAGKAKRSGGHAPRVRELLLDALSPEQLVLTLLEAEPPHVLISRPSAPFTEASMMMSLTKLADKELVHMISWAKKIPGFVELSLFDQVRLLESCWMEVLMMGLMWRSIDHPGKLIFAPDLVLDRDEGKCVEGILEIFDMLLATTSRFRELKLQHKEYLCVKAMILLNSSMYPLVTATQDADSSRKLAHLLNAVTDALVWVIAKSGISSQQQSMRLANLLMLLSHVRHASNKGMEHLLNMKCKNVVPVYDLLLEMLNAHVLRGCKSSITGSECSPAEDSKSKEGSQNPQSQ
Chain of Estrogen receptor (Homo sapiens) (P03372 whole entry, looked up): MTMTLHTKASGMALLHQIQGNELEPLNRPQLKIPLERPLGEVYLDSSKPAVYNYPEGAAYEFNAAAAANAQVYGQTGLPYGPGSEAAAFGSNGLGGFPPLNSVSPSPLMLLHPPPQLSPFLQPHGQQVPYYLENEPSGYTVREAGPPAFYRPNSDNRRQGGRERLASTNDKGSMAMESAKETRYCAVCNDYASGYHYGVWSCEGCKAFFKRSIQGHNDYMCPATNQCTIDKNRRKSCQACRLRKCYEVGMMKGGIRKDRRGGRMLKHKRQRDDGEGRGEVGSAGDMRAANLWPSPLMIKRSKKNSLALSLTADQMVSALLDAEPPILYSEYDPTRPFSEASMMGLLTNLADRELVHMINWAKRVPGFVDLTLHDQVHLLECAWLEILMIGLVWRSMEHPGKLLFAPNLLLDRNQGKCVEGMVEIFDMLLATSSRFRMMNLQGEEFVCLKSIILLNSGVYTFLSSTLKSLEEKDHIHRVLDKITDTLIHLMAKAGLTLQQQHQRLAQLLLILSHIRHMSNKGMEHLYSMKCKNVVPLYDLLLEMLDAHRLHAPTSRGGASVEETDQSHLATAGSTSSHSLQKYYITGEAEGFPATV
Chain of Thyrotropin receptor (Homo sapiens) (P16473 whole entry, looked up): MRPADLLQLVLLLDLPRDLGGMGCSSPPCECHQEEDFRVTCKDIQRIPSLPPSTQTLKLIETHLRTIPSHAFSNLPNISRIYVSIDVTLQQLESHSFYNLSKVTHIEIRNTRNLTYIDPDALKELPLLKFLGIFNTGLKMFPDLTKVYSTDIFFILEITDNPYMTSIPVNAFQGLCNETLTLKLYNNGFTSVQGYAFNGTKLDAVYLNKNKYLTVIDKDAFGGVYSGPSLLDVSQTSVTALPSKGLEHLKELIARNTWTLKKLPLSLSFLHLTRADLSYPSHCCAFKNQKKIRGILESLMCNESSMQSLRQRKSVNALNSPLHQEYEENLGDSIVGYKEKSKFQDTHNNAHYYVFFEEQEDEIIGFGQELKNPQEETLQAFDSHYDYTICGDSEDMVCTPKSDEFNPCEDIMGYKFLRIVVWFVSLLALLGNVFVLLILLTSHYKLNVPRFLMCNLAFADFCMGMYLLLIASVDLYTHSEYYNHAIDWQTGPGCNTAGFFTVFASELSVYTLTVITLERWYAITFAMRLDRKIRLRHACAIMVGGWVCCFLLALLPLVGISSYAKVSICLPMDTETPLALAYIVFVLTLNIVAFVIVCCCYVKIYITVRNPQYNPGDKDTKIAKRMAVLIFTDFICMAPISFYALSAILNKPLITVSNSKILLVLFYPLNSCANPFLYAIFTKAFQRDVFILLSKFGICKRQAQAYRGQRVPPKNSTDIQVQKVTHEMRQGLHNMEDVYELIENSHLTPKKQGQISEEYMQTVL
Chain of Progesterone receptor (Homo sapiens) (P06401 whole entry, looked up): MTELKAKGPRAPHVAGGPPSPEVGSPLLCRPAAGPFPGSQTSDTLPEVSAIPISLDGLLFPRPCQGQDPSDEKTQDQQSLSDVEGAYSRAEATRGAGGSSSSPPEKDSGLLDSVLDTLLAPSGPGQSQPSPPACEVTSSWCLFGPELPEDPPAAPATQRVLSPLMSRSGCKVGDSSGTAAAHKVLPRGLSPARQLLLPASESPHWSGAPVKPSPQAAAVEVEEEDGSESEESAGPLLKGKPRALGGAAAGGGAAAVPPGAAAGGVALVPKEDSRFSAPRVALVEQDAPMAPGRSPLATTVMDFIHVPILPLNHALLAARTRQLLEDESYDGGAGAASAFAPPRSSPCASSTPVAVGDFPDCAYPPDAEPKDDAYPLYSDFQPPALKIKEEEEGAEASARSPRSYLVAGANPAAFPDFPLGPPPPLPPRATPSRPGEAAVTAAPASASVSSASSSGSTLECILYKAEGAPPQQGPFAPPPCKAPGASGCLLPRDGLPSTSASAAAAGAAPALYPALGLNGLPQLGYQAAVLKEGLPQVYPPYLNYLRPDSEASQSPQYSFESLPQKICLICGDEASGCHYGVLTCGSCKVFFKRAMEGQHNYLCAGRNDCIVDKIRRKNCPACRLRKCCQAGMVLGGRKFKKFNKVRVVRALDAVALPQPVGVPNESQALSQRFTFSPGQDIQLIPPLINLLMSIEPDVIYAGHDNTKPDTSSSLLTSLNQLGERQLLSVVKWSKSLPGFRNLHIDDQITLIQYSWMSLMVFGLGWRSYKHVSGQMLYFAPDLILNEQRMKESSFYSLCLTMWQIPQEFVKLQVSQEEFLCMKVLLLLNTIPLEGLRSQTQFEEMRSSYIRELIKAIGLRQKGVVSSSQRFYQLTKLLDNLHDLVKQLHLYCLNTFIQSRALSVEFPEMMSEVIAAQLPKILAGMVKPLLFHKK

Take `Cc1ccc(S)cc1`: the Potency result in test [1], in test [2], in [3], in [4], in test [6] and in test [7] was “inactive” in each case. In addition, the Potency entry in test [8], in test [9] and in test [14] was “inactive” each time. Further, the result in test [5], in [10], in test [11], in [12] and in test [13] was inactive.
With `CCCCCCCC/C=C\CCCCCCCC(=O)OC(CO)CO`, the Potency entry in test [1], in test [15], in test [7], in test [8], in test [9] and in [16] was “inactive” throughout. Also, the call in test [10], in test [11], in test [12] and in test [13] was inactive.
As to `C=CC(C)(O)CCCC(C)CCCC(C)CCCC(C)C` (centres undefined), the Potency result in test [17], in [2], in test [18], in [3], in [4] and in [15] was “inactive” throughout. Moreover, the Potency entry in test [8], in test [9] and in test [14] was “inactive” throughout. Besides, the compound was called inactive in [5], in test [10], in [11], in [12] and in [13]. Also, the Potency in test [7] was 13.6 µM (active).
As to `COCc1c(C(C)C)nc(C(C)C)c(/C=C/[C@@H](O)C[C@@H](O)CC(=O)O)c1-c1ccc(F)cc1`, the Potency entry in test [2], in [19], in [4], in [15] and in test [7] was “inactive” throughout. The call in test [10], in [11] and in test [12] was inactive.
Consider `CCCCCCCCSCCO`, for which the Potency entry in [2], in [18], in [19], in [3], in test [6] and in [15] was “inactive” each time. The Potency result in [9], in test [16] and in test [14] was “inactive” throughout. Also, the outcome in test [5], in [10], in [11], in test [12] and in [13] was inactive.
With `CCCCC(=O)O[C@]1(C(=O)CO)[C@@H](C)C[C@H]2[C@@H]3CCC4=CC(=O)C=C[C@]4(C)[C@@]3(F)[C@@H](O)C[C@@]21C`, the Potency result in test [2], in test [4], in test [15], in [8] and in test [16] was “inactive” throughout. For the same compound, the compound was called inactive in [5], in [10] and in test [11]. Moreover, the Potency in [7] was 0.0019 µM (active).
As to `Cc1oc(C)c(C(=O)Nc2ccccc2)c1C`, the Potency result in test [3], in test [4], in test [15], in [7], in test [9] and in [16] was “inactive” throughout. The Potency entry in [14] is “inactive”. Further, the compound was classed as inactive in test [12] and in [13].
In the case of `CNC(=S)NC`, the Potency result in test [2], in test [19], in [4], in [6], in test [15] and in test [7] was “inactive” each time. Besides, the Potency entry in test [14] is “inactive”. Besides, the Potency in [16] was 7.7 µM (active). The compound was classed as inactive in test [10], in [11], in test [12] and in [13].
As for `N#C/C(=C1\SCC(c2ccccc2Cl)S1)n1ccnc1` (centres undefined), the Potency entry in test [17], in test [2], in test [19], in [3], in test [6] and in [15] was “inactive” each time. Besides, the Potency result in test [7] and in test [14] was “inactive” in each case. Besides, the compound was classed as inactive in test [5], in test [10], in test [11], in test [12] and in test [13]. In test [8], the Potency was 23.7 µM (active).
As to `O=C(N[C@@H](c1ccccc1)[C@@H]1CCCCN1)c1cccc(C(F)(F)F)c1Cl`, the Potency in test [17] is 43.3 µM (active); in test [2], 17.2 µM (active); in [18], 54.5 µM (active); in [3], 61.1 µM (active); in test [8], 34.4 µM (active). The Potency entry in test [4], in test [15], in test [7] and in test [14] was “inactive” throughout. Also, the result in test [5], in [10], in test [11], in test [12] and in test [13] was inactive.

These data come from PubChem BioAssay (Tox21).
